The panel holds about 79,000 compounds, 15% with a hit somewhere; the sample as a whole holds those more often. Unmarked numbers belong to inactive results. The source made the active and inactive calls. Rule as the data show it: active = growth inhibition above about 70%; inactive = the rest.
Tests used:
[1] = NCI Yeast Anticancer Drug Screen. Data for the rad50 strain (AID 155);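 also: 0% = growth of vehicle-only cultures of the same strain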; conditions: S. cerevisiae rad50 strain growth inhibition, hits give high values
Outline: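 Growth of the mutant yeast was measured after compound exposure and referenced to vehicle-treated cultures.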

[2] = NCI Yeast Anticancer Drug Screen. Data for the mec2-1 strain (AID 157); conditions: S. cerevisiae mec2-1 strain, hits give high values
Outline: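 Mutant yeast (mec2-1) grown with compound; growth inhibition relative to vehicle control reported.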

[3] = NCI Yeast Anticancer Drug Screen. Data for the sgs1 mgt1 strain (AID 161);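 also: 0% = growth of cultures given vehicle only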; conditions: S. cerevisiae sgs1 mgt1 strain, hits give high values
Outline: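 Yeast cells carrying a defined DNA-repair defect were exposed to test compounds. Growth inhibition was measured relative to vehicle-treated controls.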

[4] = NCI Yeast Anticancer Drug Screen. Data for the cln2 rad14 strain (AID 165);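 also: 0% = growth equal to vehicle treated cultures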; conditions: S. cerevisiae cln2 rad14 strain, hits give high values
Outline: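 Readout is yeast growth inhibition versus vehicle-treated controls, using a strain with cln2 and rad14 alterations exposed to compound.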

[5] = NCI Yeast Anticancer Drug Screen. Data for the bub3 strain (AID 167); conditions: S. cerevisiae bub3 mutant strain, hits give high values
Outline: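 Whole-cell yeast assay. The mutant strain was incubated with compounds, and growth inhibition was determined by comparison with vehicle-treated cells.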

[6] = NCI Yeast Anticancer Drug Screen. Data for the mlh1 rad18 strain (AID 175); conditions: S. cerevisiae mlh1 rad18 strain growth inhibition, hits give high values
Outline: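 Genetically defined yeast (DNA repair-deficient) exposed to compounds; growth inhibition determined relative to vehicle.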

[7] = at 5.0 µM (retest, dose inferred, filed as 0.5)
[8] = at 50.0 µM (retest, dose inferred, filed as 5.0)

Row | Structure (SMILES) | growth inhibition [1, 7] | growth inhibition [1, 8] | growth inhibition ([1]; at 50.0 µM) | growth inhibition [2, 7] | growth inhibition [2, 8] | growth inhibition ([2]; at 50.0 µM) | growth inhibition [3, 7] | growth inhibition [3, 8] | growth inhibition ([3]; at 50.0 µM) | growth inhibition [4, 7] | growth inhibition [4, 8] | growth inhibition ([4]; at 50.0 µM) | growth inhibition [5, 7] | growth inhibition [5, 8] | growth inhibition ([5]; at 50.0 µM) | growth inhibition [6, 7] | growth inhibition [6, 8] | growth inhibition ([6]; at 50.0 µM)
1 | NC(=O)NC(=O)C(Cc1ccc(Cl)cc1)c1ccccc1 (stereo not given) | -1% | 17% | -15% | -6% | 8% | -13.2% | 1% | 7% | -5.75% | 4% | 19% | -65.7% | 6% | 20% | -52.6% | -13% | 5% | 2.15%
2 | CC(C)(C)c1ccc(-c2c3ccccc3cc3ccccc23)cc1 | -1% | -1% | -2.45% | -1% | -1% | -4.85% | -5% | -2% | 7.55% | 2% | -1% | 30.1% | 1% | 16% | 0.8% | -1% | 2% | -2.2%
3 | O=[N+]([O-])c1cc([N+](=O)[O-])c2ccccc2c1NS(=O)(=O)/C=C/c1ccccc1 | 5% | 54% | 53% | 8% | 64% | 70.7% (active) | 16% | 47% | 49% | 10% | 77% (active) | 50.4% | 2% | 42% | 16.3% | 7% | 71% (active) | 44.5%
4 | CCOC(=O)c1c(CN2CCNCC2)nc2ccc(Cl)cc2c1-c1ccccc1 | 30% | 30% | 29.4% | 35% | 35% | 14.2% | 26% | 26% | 68% | 23% | 23% | 41.1% | 29% | 29% | 27.6% | 32% | 32% | 39.5%
5 | Oc1cccc2c1-c1ccccc1C2 | -6% | 96% (active) | 98.8% (active) | 1% | 92% (active) | 98.9% (active) | -7% | 97% (active) | 98.4% (active) | -4% | 83% (active) | 96.8% (active) | 32% | 97% (active) | 98.4% (active) | 9% | 98% (active) | 98.1% (active)
